Screening data (PubChem)
Most compounds without a hit are left out; they make up all but 4.1% or so of the library.
tim23-1 inh: growth inhibitors of tim23-1 mutant yeast, primary screen, luminescence, uHTS; actives 1.3% (n = 330,000); inhibition, % at 20 µM; S. cerevisiae tim23-1 growth, BacTiter-Glo luminescence, 24 h;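 active = growth inhibition of the mutant yeast at or above 50%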;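 note: temperature-sensitive mutant grown at 25 °C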
NALP3 yeast inh: NALP3 inflammasome inhibitors in reconstituted yeast, primary screen, luminescence, uHTS; actives 0.39% (n = 330,000); Yeast reconstituted NLRP3/ASC/caspase-1, beta-gal luminescence, 24 h; AID 2825, 2010; inhibition, % at 10 µM;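 active = inhibition of 50% or more; inactive = inhibition below 50%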
NALP1 inh: NALP1 inflammasome inhibitors in reconstituted yeast, colorimetric, S. cerevisiae, triplicate retest. S. cerevisiae NALP1/ASC/caspase-1 growth, X-gal OD620, 72 h. inhibition, % at 10 µM. actives 0.61% (n = 280,000); in the data active = inhibition mostly above about 24%, no sharp cut-off; inactive = mostly below about 32%
TIM10 inh: growth inhibitors of isogenic TIM10 control yeast, primary screen, counter-screen for tim10-1 yeast inhibitor project, luminescence, uHTS. inhibition, % at 10 µM. actives 1.4% (n = 330,000). S. cerevisiae TIM10 strain growth, BacTiter-Glo luminescence, 24 h;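 active = inhibition of 40% or more at the single tested concentration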;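 note: wild-type TIM10 isogenic control strain grown at permissive 25 °C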
tim10-1 inh: growth inhibitors of tim10-1 mutant yeast, primary screen, luminescence, uHTS; S. cerevisiae tim10-1 ts strain growth, BacTiter-Glo, 24 h; inhibition, % at 20 µM; actives 2.2% (n = 330,000); AID 463190, 2010;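 active = inhibition of at least 40%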;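 note: mutant grown at 25 °C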
PfHsp90 yeast 2: growth inhibition of PfHsp90-expressing yeast, primary screen, antimalarial PfHsp90 inhibitor project, S. cerevisiae, BacTiter-Glo luminescence, single point, set 2; BacTiter-Glo ATP, 48 h; yeast lacking PDR1 and PDR3 efflux regulators; inhibition, % at 9.4 µM; AID 504621, 2011; actives 0.32% (n = 310,000);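 active = every replicate shows inhibition above about 80%, whatever the replicate mean, limit read from the data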
tim10-1 conf: growth inhibitors of tim10-1 mutant yeast, confirmation, single concentration, luminescence, S. cerevisiae; shares compounds with tim10-1 inh; S. cerevisiae tim10-1 ts strain growth, BacTiter-Glo, 24 h; inhibition, % at 20 µM; actives 56% (n = 7,400);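 active = inhibition of yeast growth at or above a set limit in either of two repeat tests at 20 µM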;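 note: tim10-1 mutant grown at permissive 25 °C to find synthetic lethal compounds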
A number is an active result.

For COc1ccc(NC(=O)c2ccccc2N2C(=O)C3C4C=CC(C5CC45)C3C2=O)c(OC)c1 (stereo not drawn) the results were tim23-1 inh inactive, NALP3 yeast inh inactive, NALP1 inh inactive, TIM10 inh inactive, tim10-1 inh inactive and PfHsp90 yeast 2 inactive.
For CCC(=O)N(c1nnc(SCC(=O)Nc2ccccc2Cl)s1)C1CC1 the results were tim23-1 inh inactive, NALP3 yeast inh inactive, TIM10 inh inactive, tim10-1 inh inactive and PfHsp90 yeast 2 inactive.
For Cc1occc1C(=O)N1CCN(S(=O)(=O)c2ccccc2)CC1 the results were tim23-1 inh inactive, NALP3 yeast inh inactive, NALP1 inh inactive, TIM10 inh inactive, tim10-1 inh inactive and PfHsp90 yeast 2 inactive.
For COc1cc(OC)cc(C(=O)Oc2c(CN3CCOCC3)cc(Cl)c3cccnc23)c1 the results were tim23-1 inh inactive, NALP3 yeast inh inactive, NALP1 inh inactive, TIM10 inh inactive, tim10-1 inh inactive and PfHsp90 yeast 2 inactive.
`CC(C)(C)NC(=O)NC(=O)COc1ccc(Br)cc1Br` gave tim23-1 inh inactive, NALP3 yeast inh inactive, NALP1 inh inactive, TIM10 inh inactive, tim10-1 inh 46, PfHsp90 yeast 2 inactive and tim10-1 conf 34.
`O=C(NCc1cccnc1)/C(=C\c1ccc(-c2cccc(Cl)c2)o1)S(=O)(=O)c1ccccc1` gave NALP1 inh inactive and PfHsp90 yeast 2 inactive.
`CC1CC(C)CN(S(=O)(=O)c2ccc(C(=O)Nc3nnc(-c4cccs4)o3)cc2)C1` (stereo not drawn) gave tim23-1 inh inactive, NALP3 yeast inh inactive, NALP1 inh inactive, TIM10 inh inactive, tim10-1 inh 41.7, PfHsp90 yeast 2 inactive and tim10-1 conf inactive.
Screening O=C(Nc1nccs1)c1ccc(Br)c(S(=O)(=O)N2CCOCC2)c1 returned tim23-1 inh inactive, NALP3 yeast inh inactive, NALP1 inh inactive, TIM10 inh inactive, tim10-1 inh 48, PfHsp90 yeast 2 inactive and tim10-1 conf 32.
Screening COc1ccc(CCNC(=O)NC23CC4CC(CC(C4)C2)C3)cc1 returned tim23-1 inh inactive, NALP3 yeast inh inactive, NALP1 inh inactive, TIM10 inh inactive, tim10-1 inh 45, PfHsp90 yeast 2 inactive and tim10-1 conf 35.
Screening N#Cc1nc(Nc2cccc(Cl)c2)c2ncn(C3CCCC3)c2n1 returned tim23-1 inh inactive, NALP3 yeast inh inactive, TIM10 inh inactive and tim10-1 inh inactive.
COc1ccc(OC)c(S(=O)(=O)CC(=O)c2cc3ccc(OC)cc3oc2=O)c1 was read as tim23-1 inh inactive, NALP3 yeast inh inactive, NALP1 inh inactive, TIM10 inh inactive, tim10-1 inh inactive and PfHsp90 yeast 2 inactive.
`CCOc1ccc(-n2c(-c3ccccc3)nnc2-c2ccccc2)cc1` gave tim23-1 inh inactive, NALP3 yeast inh inactive, NALP1 inh inactive, TIM10 inh inactive, tim10-1 inh inactive and PfHsp90 yeast 2 inactive.
Screening CCN(Cc1ccccc1)S(=O)(=O)c1ccc(C(=O)N(CCCN(C)C)c2nc3cc(C)cc(C)c3s2)cc1 returned tim23-1 inh inactive, NALP3 yeast inh inactive, TIM10 inh inactive, tim10-1 inh 52 and tim10-1 conf inactive.
`CN1CCN(C(=O)CCCN2C(=O)/C(=C/c3cccc(Br)c3)SC2=S)CC1` gave tim23-1 inh inactive, NALP3 yeast inh inactive, NALP1 inh inactive, TIM10 inh inactive, tim10-1 inh inactive and PfHsp90 yeast 2 inactive.
Screening N/C(=N\OC(=O)C12CC3CC(CC(C3)C1)C2)c1cccnc1 returned tim23-1 inh inactive, NALP3 yeast inh inactive, NALP1 inh inactive, TIM10 inh inactive, tim10-1 inh inactive and PfHsp90 yeast 2 inactive.
`COc1ccc(Cl)cc1NC(=O)CNc1ccccc1CN(C)C1CCCCC1` gave tim23-1 inh inactive, NALP3 yeast inh inactive, NALP1 inh inactive, TIM10 inh inactive, tim10-1 inh 43, PfHsp90 yeast 2 inactive and tim10-1 conf 30.
